Most compounds without a hit are left out; they make up all but 1.8% or so of the library.
NadD block = blocks S. aureus nicotinate mononucleotide adenylyltransferase; purified NadD enzyme, colorimetric absorbance read-out; inhibition, % at 20 µM; 0.78% of 360,000 active; AID 602399; in the data active = inhibition above about 26%
pCIP destab = compounds decreasing mouse p/CIP protein stability | Q05BA5 | AID 1984 | decrease of EGFP signal, % at 10 µM | F442A p/CIP-EGFP cells, EGFP fluorescence, 16 h | 0.01% of 290,000 active;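 active = EGFP signal decrease of at least 30% at 10 µM or well 3 SD below plate mean, unless failing retest; inactive = the rest, including hits failing retest or dose response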
Target sequence (Q05BA5 1-1403): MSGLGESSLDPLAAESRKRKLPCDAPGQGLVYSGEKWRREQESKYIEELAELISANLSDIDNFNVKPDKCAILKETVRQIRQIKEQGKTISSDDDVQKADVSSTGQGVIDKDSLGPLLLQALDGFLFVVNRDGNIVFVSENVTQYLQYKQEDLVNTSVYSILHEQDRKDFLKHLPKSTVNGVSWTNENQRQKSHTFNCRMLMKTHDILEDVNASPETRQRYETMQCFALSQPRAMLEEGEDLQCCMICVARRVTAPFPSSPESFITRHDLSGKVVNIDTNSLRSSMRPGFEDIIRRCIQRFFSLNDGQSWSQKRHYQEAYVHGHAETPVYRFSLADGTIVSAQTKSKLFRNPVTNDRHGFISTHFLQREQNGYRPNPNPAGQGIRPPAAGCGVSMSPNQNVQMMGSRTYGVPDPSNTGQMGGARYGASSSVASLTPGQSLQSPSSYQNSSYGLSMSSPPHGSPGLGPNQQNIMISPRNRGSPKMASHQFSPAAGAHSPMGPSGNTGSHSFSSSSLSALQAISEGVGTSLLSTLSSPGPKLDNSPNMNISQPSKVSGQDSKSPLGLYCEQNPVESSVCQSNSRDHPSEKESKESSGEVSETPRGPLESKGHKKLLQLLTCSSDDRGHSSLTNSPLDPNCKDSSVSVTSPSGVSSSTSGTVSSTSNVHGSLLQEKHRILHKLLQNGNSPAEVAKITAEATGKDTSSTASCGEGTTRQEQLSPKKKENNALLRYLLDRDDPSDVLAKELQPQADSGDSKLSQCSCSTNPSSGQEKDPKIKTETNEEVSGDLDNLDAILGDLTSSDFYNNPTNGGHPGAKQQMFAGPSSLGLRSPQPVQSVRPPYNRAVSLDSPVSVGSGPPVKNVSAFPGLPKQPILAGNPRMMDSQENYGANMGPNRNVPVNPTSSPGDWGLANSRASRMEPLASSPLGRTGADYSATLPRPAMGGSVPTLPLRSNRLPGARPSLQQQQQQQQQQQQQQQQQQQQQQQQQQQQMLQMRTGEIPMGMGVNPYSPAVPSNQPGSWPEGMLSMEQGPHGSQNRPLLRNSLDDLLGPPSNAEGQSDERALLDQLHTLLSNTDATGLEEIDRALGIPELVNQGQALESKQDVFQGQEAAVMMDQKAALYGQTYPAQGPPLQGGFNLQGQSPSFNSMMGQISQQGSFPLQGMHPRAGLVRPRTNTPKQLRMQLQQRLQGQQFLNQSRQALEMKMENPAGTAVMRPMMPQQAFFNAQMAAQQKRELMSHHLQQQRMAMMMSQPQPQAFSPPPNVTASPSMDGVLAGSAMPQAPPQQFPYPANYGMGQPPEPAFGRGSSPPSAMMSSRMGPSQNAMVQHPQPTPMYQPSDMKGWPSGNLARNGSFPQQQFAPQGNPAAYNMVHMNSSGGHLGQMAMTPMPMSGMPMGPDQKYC
PHOSPHO1 inh = PHOSPHO1 (human) inhibition; Q8TCT1; inhibition, % at 13.3 µM; 1.1% of 290,000 active; recombinant PHOSPHO1, absorbance phosphatase assay; in the data active = inhibition above about 60%
UBC9 SUMO inh = blocks human SUMOylation mediated by UBC9. P63279. HTRF SUMOylation assay, SAE1/SAE2 + UBC9, in vitro. inhibition, % at 35 µM. 0.36% of 290,000 active. AID 2006; in the data active = inhibition above about 50%, passing the limit was not always enough
A number is an active result; n = inactive; x = no result shown.

SMILES | NadD block | pCIP destab | PHOSPHO1 inh | UBC9 SUMO inh
O=C(O)c1ccc(N2C(=O)/C(=C/C=C/c3ccccc3)SC2=S)cc1 | n | n | n | n
COCCCN1C(=O)C(CC(=O)NC2CC2)CC(C(=O)N2CCOCC2)=C1C (centres undefined) | n | x | x | x
CCOC(=O)CSC1=C(C#N)C(c2ccc(C)s2)CC(=O)N1 (centres undefined) | n | n | n | n
CCOc1cc(NS(=O)(=O)c2ccccc2)c(OCC)cc1NC(=O)c1ccco1 | n | n | n | n
Cc1nnc(NC(=O)c2ccc(S(=O)(=O)N3CC(C)OC(C)C3)cc2)o1 (centres undefined) | n | n | n | n
Cc1cc(C)n2nc(C(=O)OCC(=O)NC3CCS(=O)(=O)C3)nc2n1 (centres undefined) | n | x | x | x
Cc1ccc(Cn2c(SCC(=O)N/N=C/c3ccc(C)o3)nc3ccccc32)cc1 | n | n | 90.6 | n
O=C(Nc1cccc2nsnc12)c1ccc(-c2ccc(Br)cc2)o1 | n | n | n | 73
COc1ccc2oc(=O)c(C(=O)NCc3ccco3)cc2c1 | n | n | n | 52
Cc1c(NC(=O)c2cc3ccccc3o2)cccc1-n1cnnn1 | n | x | x | x
Cc1ccc(S(=O)(=O)N(C)C)cc1NC(=S)Nc1cccc2ccccc12 | n | n | n | 92.5
CCC(C)NC(=O)c1ccc(N2CC3CC(C2)c2cccc(=O)n2C3)c(NC(=O)c2c(F)cccc2F)c1 (centres undefined) | n | x | x | x
CC(=O)c1cccc(NC(=O)CCCCCn2nnc3ccccc3c2=O)c1 | n | n | n | n
Cc1ccc(CCCOC(=O)C[N+]2(C)CCOCC2)cc1 | n | n | 89 | n
CCCCN1C(=O)C(CC(=O)NC2CCCC2)CC(C(=O)N(C(C)C)C(C)C)=C1C (centres undefined) | n | x | x | x
O=C1/C(=C/c2ccco2)SC(=S)N1c1cccnc1 | n | n | 60.8 | 83.6
C=CCNC(=S)Nc1ccc2nsnc2c1 | n | n | n | 99
CC(=O)c1ccc(OCc2cc(C(=O)NC(C)c3cnn(C)c3)no2)cc1 (centres undefined) | n | n | 62 | n
O=C(CN1C(=O)/C(=C/c2ccco2)SC1=S)Nc1ccc(C(=O)O)c(O)c1 | n | n | n | 72
CCOC(=O)C1(Cc2cccc(OC)c2)CCCN(C(=O)c2cc(C)on2)C1 (centres undefined) | n | n | 67.6 | n
CCOC(=O)CN1C(=O)S/C(=C/c2ccc(N3CCCCC3)o2)C1=O | n | n | 101 | n
O=C(COC(=O)c1ccc(NS(=O)(=O)c2cccs2)cc1)Nc1nc2c(F)c(F)c(F)cc2s1 | 50 | n | n | 80
C/C(=N\Nc1ccc(Cl)cc1)c1ccccn1 | n | n | 94.5 | n
O=S1(=O)CC(N2CCSCC2)CN1Cc1cn(Cc2ccc(F)cc2)nn1 (centres undefined) | n | x | x | x
Cc1nc2c(ccc3nc(NC(=O)C4CC4)sc32)s1 | n | n | 61.5 | n
SMILES | NadD block | pCIP destab | PHOSPHO1 inh | UBC9 SUMO inh
COc1ccc(C)cc1N=Nc1ccc(O)c2ncccc12 | n | n | n | n
CCN(CC(=O)Nc1c(F)cccc1F)C(=O)c1cccc(-n2cnnn2)c1 | n | x | x | x
NC(=O)N/N=C/c1ccc2cccc(OCc3ccccc3)c2n1 | n | n | n | 58
COc1ccc(Nc2ccc3c(c2)=NC2(CCCCC2)[N+]=3[O-])cc1 | n | n | n | n
CSc1cccc(CN2CCC(n3nccc3NC(=O)C3CC3)CC2)c1 | n | n | 63.6 | n
NC(=S)N/N=C/c1ccc(-c2ccccc2)o1 | n | n | n | n
COc1ccc(-c2c3c(nc4sc(C(=O)Nc5ccccc5)c(N)c24)CCC3)cc1 | n | x | x | x
COc1cccc(-n2nc3c(=S)[nH]nc(C)c3c2C)c1 | n | n | 60 | n
O=C(NCCc1c[nH]c2ccccc12)OC1CC2CC1[C@H]1CCCCN1C2=O (some centres undefined) | n | x | x | x
O=C(NCc1cccs1)c1ccc2sc(C3=C[C@@H](O)[C@@H](O)[C@@H](CO)O3)nc2c1 | n | x | x | x
CC(=O)Oc1ccc2cc(-c3nc4ccccc4n3C)c(=O)oc2c1 | n | n | n | 56
OCCCNC(=S)Nc1ccc2nc(-c3ccccn3)c(-c3ccccn3)nc2c1 | n | n | n | n
C=CCN(Cc1nc(-c2ccc(OC)c(OC)c2)oc1C)C1CCS(=O)(=O)C1 (centres undefined) | n | n | n | n
NC(=O)c1cc(Cc2ccccc2)sc1NC(=O)c1ccco1 | n | n | n | n
CN(c1ccc(C(=O)NCc2ccccn2)cc1)S(=O)(=O)c1ccc(Cl)cc1 | n | n | 61.0 | n
Cc1ccccc1Nc1cccc2nonc12 | n | n | n | 91.8
NC(=O)C1CCN(C(=O)CCC(=O)c2cccs2)CC1 | n | x | x | x
CC1(C)CC[C@]2(C(=O)O)CC[C@]3(C)C(=CCC4[C@@]5(C)CC[C@H](O)C(C)(C)C5CC[C@]43C)C2C1 (some centres undefined) | n | n | n | n
O=C1/C(=C\c2ccc(O)cc2)SC(=S)N1c1cccnc1 | 31.5 | n | n | n
Cc1cnc(C=O)c2cccc([N+](=O)[O-])c12 | n | x | x | x
O=C(Nc1nc(-c2ccccn2)cs1)C1COc2ccccc2O1 (centres undefined) | n | n | n | n
COc1ccc2[nH]c3c(=O)n(CCCC(=O)NC4CCCCC4C)c(=S)[nH]c3c2c1 (centres undefined) | n | n | n | 58
CCOC(=O)c1c(C)[nH]c(C)c1S(=O)(=O)NC(CC)CN1CCOCC1 (centres undefined) | n | n | 65 | n
CCOC(=O)C1=C(C)OC2(O)c3ccccc3C(=O)C12O (centres undefined) | n | n | n | 94
Cc1ccc(CNC(=O)/C=C/[C@H]2O[C@@H](n3cc(C)c(=O)[nH]c3=O)C[C@@H]2O)o1 | n | x | x | x
SMILES | NadD block | pCIP destab | PHOSPHO1 inh | UBC9 SUMO inh
COC(CNC(=O)c1ccc(Cn2c(=S)[nH]c3cc4c(cc3c2=O)OCO4)cc1)OC | n | n | 79.0 | n
COC(=O)c1ccc(CN2CCC(n3nccc3NC(=O)C3CCCC3)CC2)cc1 | n | n | 62.6 | n
Cc1cc(OCc2cc(C(=O)N(C)C(C)c3ccccn3)no2)cc(C)c1Cl (centres undefined) | n | n | n | n
CC1CCCCC1NC(=O)Cn1cccc1C(=O)c1ccccc1 (centres undefined) | n | n | 70 | x
Nn1c(SCC(=O)Nc2ccc3c(c2)OCCO3)nnc1C(F)(F)F | n | n | 91.1 | n
O=C(NNC(=O)c1cccc2ccccc12)c1ccc(Br)cc1 | n | x | x | x
Cc1ccccc1SCCNC(=O)c1ccccc1Br | n | n | 60.0 | n
CCOC(=O)/C(N=Nc1sc(C(=O)OCC)c(C)c1C(=O)OCC)=C(\C)O | x | n | n | n
